Results as given in ChEMBL document CHEMBL4513216, “Probing the Open Global Health Chemical Diversity Library for Multistage-Active Starting Points for Next-Generation Antimalarials” (ACS Infect Dis, 2020).
The campaign covered roughly 69,000 compounds. About 8,600 (12%) showed an effect of 50% or more. This excerpt belongs to a sample that is enriched for strong results.

system: Plasmodium berghei; test: Screen against P. berghei liver stage (PbLuc), transformed with Luciferase, at 10uM; assay type: functional, HepG2; details: tested at 10 uM

First: c1cnc(N2CCOCC3(C2)CN(c2nccs2)CCO3)nc1 (centres undefined)
Second: N#Cc1cccnc1N1CCN(C(=O)c2cccs2)CC1
The INHIBITION of the first is higher: 44.8% for the first, 9.16% for the second.

First: CN(CC(=O)NC(Cc1ccsc1)c1cccnc1)Cc1cccnc1 (centres undefined)
Second: CN(CC(=O)NC(Cc1ccsc1)c1cccnc1)Cc1ccccn1 (centres undefined)
The INHIBITION of the first is higher: 64.6% for the first, 26.1% for the second.

Compared with `Cc1csc(C(Cc2ccsc2)NC(=O)CN(C)Cc2cccnc2)n1` (centres undefined), `CCOc1ccccc1C(C(=O)O)N(C)Cc1cc(C)[nH]n1` (centres undefined) is lower in INHIBITION: 42.6% for the first, 27.6% for the second.

Compared with `CC(NC(=O)N1CCCN(C)CC1)c1ccc(S(N)(=O)=O)cc1` (centres undefined), `Cc1csc(N2CCCN(C(=O)c3cccs3)CC2)n1` is higher in INHIBITION: -5.22% for the first, 29.2% for the second.

Going from `Cc1ccc(O)c(CNC2CCc3nc(C(C)C)nn3C2)n1` (centres undefined) to `Cc1n[nH]c(C)c1NC(=O)CN1CCc2c(nc(C(C)C)n2C)C1`, the INHIBITION falls from 15.8% to -2.48%.

Going from `CN1CC(=O)N(c2ccsc2)CC12CCN(C(=O)N1CCCC1)C2` (centres undefined) to `CS(=O)(=O)N1CCCCC12CCN(C(=O)c1ccccc1)C2` (centres undefined), the INHIBITION rises from -5.05% to 61.8%.

First: CCOC(=O)c1n[nH]cc1-c1cncn1CCn1nc(C)c(Cl)c1C
Second: CCCc1noc(CCCC(=O)N2CCCC2c2cnn(C)c2)n1 (centres undefined)
The INHIBITION of the first is lower: -39.4% for the first, 64.7% for the second.

First: CS(=O)(=O)N1CCCC12CCCN(C(=O)c1ccc3[nH]ccc3c1)C2 (centres undefined)
Second: CS(=O)(=O)N1CCCC12CCCN(C(=O)c1ccc3c(c1)OCO3)C2 (centres undefined)
The INHIBITION of the first is higher: 57.9% for the first, -1.15% for the second.

Compared with `CS(=O)(=O)N1CCCC12CCCN(C(=O)c1ccncc1)C2` (centres undefined), `CS(=O)(=O)N1CCCC12CCCN(C(=O)c1ccnnc1)C2` (centres undefined) is higher in INHIBITION: 10.7% for the first, 26.4% for the second.

Going from `CS(=O)(=O)N1CCCC12CCCN(C(=O)c1ccc[nH]1)C2` (centres undefined) to `CCN1CC(=O)NCC12CCN(C(=O)c1ccco1)C2` (centres undefined), the INHIBITION rises from -24.8% to 1.34%.

Compared with `O=S1(=O)C[C@@H]2[C@H](C1)N(Cc1ncc[nH]1)CCN2CCCc1ccccc1`, `Cn1nc(C2CCCN(Cc3ccccc3)C2)c2nccnc21` (centres undefined) is higher in INHIBITION: 34.275% for the first, 64.9% for the second.

Going from `COc1ccc(Cl)cc1NC(=O)CN1CCc2nc(NC(C)=O)sc2C1` to `Cn1cc(NC(=O)Cc2cccs2)c(=O)n(C)c1=O`, the INHIBITION falls from 30.2% to -7.16%.

First: Cn1cc(C2CCCN2C(=O)CCCOc2ccccc2F)cn1 (centres undefined)
Second: Cn1cc(C2CCCN2C(=O)CCCc2ccccn2)cn1 (centres undefined)
The INHIBITION of the first is lower: 0.914% for the first, 62.6% for the second.

Compared with `Cn1cc(C2CCCN2C(=O)CCCc2cccs2)cn1` (centres undefined), `CCCc1noc(CCC(=O)N2CCCC2c2ccncc2)n1` (centres undefined) is higher in INHIBITION: 9.14% for the first, 13.3% for the second.

Going from `CCCc1noc(CCC(=O)N2CCCC2c2ccc(OC)cc2)n1` (centres undefined) to `Cc1nc(C2CCCN2Cc2ccn(C)c(=O)c2)no1` (centres undefined), the INHIBITION rises from 0.914% to 5.7%.

First: Cc1nnc([C@@H]2C[C@H]3CN(C(=O)c4c(C)noc4C)C[C@H]3O2)[nH]1
Second: Cc1cc(C)n(CC2CCCN2C(=O)c2ccc3nncn3c2)n1 (centres undefined)
The INHIBITION of the first is higher: 12.7% for the first, -54.6% for the second.

Compared with `CC(C)Cc1cc(NC(=O)c2ccncc2)n(C)n1`, `Cn1cc(Br)cc(NC(=O)Cc2cccs2)c1=O` is higher in INHIBITION: 48.4% for the first, 53.3% for the second.

Going from `c1ccc(Cc2cncc(C3CCCN3C3CCOCC3)n2)cc1` (centres undefined) to `c1cncc(CN2CCCC(c3nnc(-c4cnccn4)o3)C2)c1` (centres undefined), the INHIBITION falls from 10.175% to -22.6%.

Compared with `Cn1nc(C2CCCN(Cc3cc(F)cc(F)c3)C2)c2nccnc21` (centres undefined), `Cn1nc(C2CCCN(Cc3ccc(F)c(F)c3)C2)c2nccnc21` (centres undefined) is higher in INHIBITION: 36.4% for the first, 54.4% for the second.

First: Fc1ccc(CN2CCCC(c3nnc(-c4cnccn4)o3)C2)cc1F (centres undefined)
Second: c1cc(CN2CCCC(c3nnc(-c4cnccn4)o3)C2)ccn1 (centres undefined)
The INHIBITION of the first is higher: 58.6% for the first, 26.8% for the second.

Going from `Cn1nc(C2CCCN(Cc3cc(F)ccc3F)C2)c2nccnc21` (centres undefined) to `Cn1nc(C2CCCN(Cc3cccc(F)c3)C2)c2nccnc21` (centres undefined), the INHIBITION falls from 40% to 31.3%.

First: Cn1nc(C2CCCN(Cc3ccc(F)cc3)C2)c2nccnc21 (centres undefined)
Second: Cc1noc2nc(C3CCCN(Cc4ccncc4)C3)cc(C(F)F)c12 (centres undefined)
The INHIBITION of the first is higher: 43.6% for the first, 34% for the second.

First: COCCN(C)C(C(=O)O)c1ccc(C)c(C)c1 (centres undefined)
Second: COCCN1CCCC1(C)c1nc(C)cc(N)n1 (centres undefined)
The INHIBITION of the first is higher: 19.4% for the first, -3.94% for the second.

Compared with `Cc1nc(C(C)NCc2cc(O)c3cccc(F)c3n2)cs1` (centres undefined), `O=C(NCCc1nnc2n1CCC2)NCC1(c2ccccc2F)CC1` is higher in INHIBITION: -2.48% for the first, 33.8% for the second.

Going from `CCC(=O)Nc1cc(Br)cn(C)c1=O` to `Cc1ccc(N2CC[C@H]3[C@@H]2CCC(=O)N3CCN2CCOCC2)nn1`, the INHIBITION rises from 8.92% to 18.7%.

First: Nc1nc2c(c(N3CCN(C(=O)c4cccs4)CC3)n1)CCCC2
Second: Nc1nc2c(c(NCc3ccc(C(=O)N4CCCC4)cc3)n1)CCCC2
The INHIBITION of the first is higher: 72.5% for the first, 63.8% for the second.

Going from `Nc1nc2c(c(NCc3nc(-c4ccncc4)n[nH]3)n1)CCCC2` to `Nc1nc2c(c(NCc3ccncc3)n1)CCCC2`, the INHIBITION rises from -97.2% to -68.2%.
